The results in this text go back to PubChem BioAssay (Tox21).

Test [1] in a line: qHTS assay to identify small molecule antagonists of the estrogen related receptor (ERR) signaling pathway from Tox21 library - cell viability counter screen (AID 1224834). Also: nearly all actives have a fitted effect of over 30% in size. Also: potency is read from the fitted curve at half-maximal effect. The gist of the method: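 CellTiter-Fluor fluorescence, read after 30 min at 37 C, measures viability of ERR cells. Cells plated at 2,000/well and incubated 6 h before pin-tool compound addition, then exposed 17.5 hours at 37 C.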
In general terms: In qHTS, concentration-response curves come from the screen itself.

Test [2] has as its target Luciferin 4-monooxygenase (Photinus pyralis) (UniProt P08659). Description: qHTS assay to identify small molecule inhibitors of firefly luciferase (AID 1224835). Also: nearly all actives have a fitted effect of over 25% in size. Also: potency is read from the fitted curve at half-maximal effect. The method in brief:
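Inhibition of purified Photinus luciferase is measured by luminescence. Substrate levels (D-luciferin, ATP) sit at their KM values. Each compound is tested in a concentration series.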

A short description of test [3]: qHTS assay to identify small molecule agonists of the constitutive androstane receptor (CAR) signaling pathway - cell viability counter screen (AID 1224836). Also: nearly all actives have a fitted effect of over 45% in size. Also: potency is read from the fitted curve at half-maximal effect. The gist of the method: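 23 h treatment, 37 C, 5% CO2. Cell line: HepG2 stably expressing hCAR with a CYP2B6-2.2kb construct. Co-treatment: PK11195, 0.75 uM final. Read-out: CellTiter-Fluor fluorescence intensity.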

Test [4] in a line: qHTS assay to identify small molecule antagonists of the constitutive androstane receptor (CAR) signaling pathway - cell viability counter screen (AID 1224837). Also: nearly all actives have a fitted effect of over 45% in size. Also: potency is read from the fitted curve at half-maximal effect. The method in brief:
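Cytotoxicity counter-screen: CellTiter-Fluor fluorescence after 23 h compound exposure (15-point qHTS) in double-stable HepG2-CYP2B6-hCAR cells, with 50 nM CITCO added.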

In test [5] the target is Nuclear receptor subfamily 1 group I member 3 (Homo sapiens) (UniProt Q14994). The test can be described thus: qHTS assay to identify small molecule antagonists of the constitutive androstane receptor (CAR) signaling pathway (AID 1224838).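 Also: HepG2 cells stably expressing hCAR with CYP2B6 luciferase reporter stimulated by CITCO; nearly all actives have a fitted effect of over 40% in size.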 Also: potency is read from the fitted curve at half-maximal effect. The gist of the method:
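Antagonism measured as luciferase signal (ONE-Glo, 30 min, room temperature) in CAR-stimulated cells: HepG2-CYP2B6-hCAR double-stable line exposed 24 hr at 37 C to compound in a 15-point series plus 50 nM CITCO.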

Test [6] has the same target. The test can be described thus: qHTS assay to identify small molecule agonists of the constitutive androstane receptor (CAR) signaling pathway (AID 1224839). Also: nearly all actives have a fitted effect of over 15% in size. Also: potency is read from the fitted curve at half-maximal effect. The method in brief:
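Compounds tested at 15 concentrations on HepG2 cells stably harbouring hCAR and CYP2B6-2.2kb reporter constructs, co-treated with PK11195 (0.75 uM final), 24 h at 37 C; luminescent reporter signal quantified.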

Test [7] is described as follows: qHTS assay to identify small molecule antagonists of the estrogen related receptor signaling pathway with the pleiotropic PPARgamma coactivator (PGC) from Tox21 10K library - cell viability counter screen (AID 1224840; active = well fitted cell-killing curve with a large enough effect in the repeat runs, not every such curve was filed as active; also: nearly all actives have a fitted effect of over 40% in size; also: potency is read from the fitted curve at half-maximal effect). The gist of the method:
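Counter-screen for cytotoxicity: after 17.5 h compound exposure at 37 C, CellTiter-Fluor reagent added to PGC/ERR cells for 30 min and fluorescence read. Cells were seeded at 2,000 per well 6 h before dosing.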

For test [8], the target named is Thyrotropin receptor (Homo sapiens) (UniProt P16473). The test can be described thus: qHTS assay to identify small molecule agonists of the thyroid stimulating hormone receptor (TSHR) signaling pathway (AID 1224843; calls by dose curve; also: nearly all actives have a fitted effect of over 45% in size). The gist of the method: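 Agonist activity read as cAMP rise via d2/cryptate HTRF competition, 1 h room-temperature detection, in HEK293 cells expressing TSHR. Fifteen-point titrations, each run in triplicate, with a 30 min room-temperature incubation beforehand.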

Test [9] is described as follows: qHTS assay to identify small molecule antagonists of the estrogen related receptor signaling pathway with the pleiotropic PPARgamma coactivator (PGC) from Tox21 10K library (AID 1224841; call rule not given here; also: actives are mostly falling curves and most rising ones were filed inactive; nearly all actives have a fitted effect of over 50% in size; also: potency is read from the fitted curve at half-maximal effect). The method in brief:
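Luminescence (One-Glo, 30 min at room temperature) after 18 h compound treatment at 37 C of PGC/ERR reporter cells plated at 2,000 cells/well and settled 6 h beforehand.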

A short description of test [10]: qHTS assay to identify small molecule agonists of the estrogen related receptor signaling pathway with the pleiotropic PPARgamma coactivator (PGC) from Tox21 10K library (AID 1224842). Also: nearly all actives have a fitted effect of over 15% in size. The method in brief: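 Luminescence from One-Glo (30 min, room temperature) measured after PGC/ERR cells had 18 h at 37 C with pinned compound (23 nL in DMSO). Cells had been seeded at 2,000 per well and pre-incubated 6 h.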

Values joined by “and” are separate entries in the source; they are usually repeats but may differ in a detail not shown here. Equal entries are not always repeated. Inconclusive results are not listed. Some compounds were tested as several samples or in several runs, with calls that do not always agree. Active and inactive are the calls of the source. Unless noted, calls follow the shape of the dose curve; as a rule, active = well fitted curve in the direction sought with a large enough effect in the repeat runs; inconclusive = weak or mixed curves; inactive = no such curve, though single readings can be large; an effect the other way counts as inactive or inconclusive.

Chain of Luciferin 4-monooxygenase (Photinus pyralis) (P08659 whole entry, looked up): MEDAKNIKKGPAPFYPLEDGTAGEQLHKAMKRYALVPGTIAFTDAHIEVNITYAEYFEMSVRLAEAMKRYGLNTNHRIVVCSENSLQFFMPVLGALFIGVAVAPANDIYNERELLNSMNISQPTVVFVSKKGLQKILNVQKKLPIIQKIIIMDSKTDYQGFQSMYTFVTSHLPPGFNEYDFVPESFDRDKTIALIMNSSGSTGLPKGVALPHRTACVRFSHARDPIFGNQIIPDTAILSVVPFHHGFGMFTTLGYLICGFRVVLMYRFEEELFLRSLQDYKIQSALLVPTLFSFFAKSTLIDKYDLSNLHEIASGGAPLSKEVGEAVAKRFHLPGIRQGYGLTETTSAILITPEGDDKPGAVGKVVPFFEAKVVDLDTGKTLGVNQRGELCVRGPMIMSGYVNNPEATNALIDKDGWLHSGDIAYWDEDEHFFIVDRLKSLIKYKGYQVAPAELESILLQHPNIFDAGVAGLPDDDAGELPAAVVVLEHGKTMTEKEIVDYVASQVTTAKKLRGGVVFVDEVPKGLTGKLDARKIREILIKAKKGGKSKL
Chain of Nuclear receptor subfamily 1 group I member 3 (Homo sapiens) (Q14994 whole entry, looked up): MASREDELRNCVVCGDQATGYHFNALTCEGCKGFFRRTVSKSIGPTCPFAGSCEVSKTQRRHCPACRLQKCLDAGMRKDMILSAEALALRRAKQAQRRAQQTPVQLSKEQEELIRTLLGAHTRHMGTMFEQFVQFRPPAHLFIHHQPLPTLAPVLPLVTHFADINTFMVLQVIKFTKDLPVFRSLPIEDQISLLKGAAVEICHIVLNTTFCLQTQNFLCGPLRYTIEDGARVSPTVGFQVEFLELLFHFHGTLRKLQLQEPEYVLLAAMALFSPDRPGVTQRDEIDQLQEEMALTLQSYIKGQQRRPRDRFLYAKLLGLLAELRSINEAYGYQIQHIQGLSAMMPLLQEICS
Chain of Thyrotropin receptor (Homo sapiens) (P16473 whole entry, looked up): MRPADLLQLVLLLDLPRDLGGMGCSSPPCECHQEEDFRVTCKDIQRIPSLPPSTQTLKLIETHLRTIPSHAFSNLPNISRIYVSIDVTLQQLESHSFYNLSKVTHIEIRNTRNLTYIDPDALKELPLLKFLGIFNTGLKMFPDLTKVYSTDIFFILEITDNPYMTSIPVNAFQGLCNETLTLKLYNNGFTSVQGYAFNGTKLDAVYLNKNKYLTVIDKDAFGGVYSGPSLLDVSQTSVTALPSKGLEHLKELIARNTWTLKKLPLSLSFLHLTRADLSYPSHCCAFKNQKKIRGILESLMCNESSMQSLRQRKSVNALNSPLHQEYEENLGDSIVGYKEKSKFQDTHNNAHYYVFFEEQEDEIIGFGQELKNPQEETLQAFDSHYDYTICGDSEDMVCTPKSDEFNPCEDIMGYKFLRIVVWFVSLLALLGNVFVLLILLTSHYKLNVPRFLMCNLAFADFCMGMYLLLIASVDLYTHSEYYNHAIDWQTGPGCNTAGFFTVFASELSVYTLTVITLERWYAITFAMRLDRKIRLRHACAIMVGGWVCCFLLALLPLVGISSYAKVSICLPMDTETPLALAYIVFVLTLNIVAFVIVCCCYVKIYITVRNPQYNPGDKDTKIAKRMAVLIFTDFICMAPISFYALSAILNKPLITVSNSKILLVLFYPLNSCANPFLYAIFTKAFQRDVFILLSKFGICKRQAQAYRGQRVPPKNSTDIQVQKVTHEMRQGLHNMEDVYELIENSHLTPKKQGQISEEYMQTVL

In the case of `CCCCCCCCCC(CC)c1ccc(S(=O)(=O)O)cc1` (stereo not given), the Potency in [1] was 61.8 µM (active) and inactive. Besides, the Potency result in test [2], in test [3] and in test [4] was “inactive” each time.
Take `[CH3][Sn]([Cl])([Cl])[Cl]`: the Potency result in [1], in test [2], in test [3], in test [4], in [5] and in test [6] was “inactive” throughout. The Potency result in test [7] and in test [8] was “inactive” throughout.
Consider `O=C(O)c1nn(Cc2ccc(Cl)cc2Cl)c2ccccc12`, for which the Potency entry in test [1], in test [2], in test [3], in [4], in test [5] and in [6] was “inactive” each time. Further, the Potency entry in test [7], in [10] and in test [8] was “inactive” in each case. The Potency in [9] is 68.1 µM (active) and inactive.
With `ClCC(Cl)CCl`, the Potency entry in test [1], in test [2], in test [3], in test [4], in test [5] and in test [6] was “inactive” in each case. The Potency entry in test [7], in test [9], in test [10] and in test [8] was “inactive” in each case.
On to `CCCCOC(=O)COC(=O)c1ccccc1C(=O)OCCCC`, for which the Potency entry in test [1], in test [3], in [4], in [5], in [6] and in [7] was “inactive” each time. The Potency result in test [9] and in test [10] was “inactive” throughout. In addition, the Potency in test [2] was 12.6 µM (active) and 35.6 µM (active).
Consider `CCCCSP(=O)(SCCCC)SCCCC`, for which the Potency entry in test [1], in [2], in test [3], in test [4] and in [5] was “inactive” each time. Further, the Potency in test [6] was 23.8 µM (active) and 8.63 µM (active).
Turning to `C=C(C)C#N`, the Potency result in [1], in [2], in test [3], in test [4], in test [5] and in [6] was “inactive” each time. Further, the Potency entry in test [7] and in [8] was “inactive” throughout.
`CCCCC(C#N)(Cn1cncn1)c1ccc(Cl)cc1` (stereo not given): the Potency result in test [1], in test [2], in test [3], in test [4], in test [5] and in [6] was “inactive” in each case. Besides, the Potency result in test [7], in test [9] and in [10] was “inactive” each time.
Regarding `NC(=O)CN1CCCC1=O`, the Potency entry in test [1], in test [2], in [3], in [4], in [5] and in test [6] was “inactive” in each case. Besides, the Potency result in [9] and in test [10] was “inactive” in each case.
Regarding `CCC/C=N/O`, the Potency entry in test [1], in test [2], in test [3], in test [4], in test [5] and in [6] was “inactive” throughout.
Take `N#CC(c1ccccc1)c1ccccc1`: the Potency entry in [1], in test [2], in [3], in test [4], in test [5] and in [6] was “inactive” in each case. Further, the Potency entry in test [7], in test [9], in test [10] and in test [8] was “inactive” throughout.
Take `CC(C)(C#N)N=NC(C)(C)C#N`: the Potency entry in [1], in test [2], in [3], in test [4], in test [5] and in test [6] was “inactive” in each case. Also, the Potency entry in [7] and in [8] was “inactive” each time.
Take `Cc1ccc([N+](=O)[O-])cc1`: the Potency result in test [1], in test [2], in [3], in test [4], in [5] and in test [6] was “inactive” throughout. Also, the Potency entry in test [7] and in test [8] was “inactive” throughout.
In the case of `COc1ccc(C=O)cc1OC`, the Potency entry in test [1], in test [2], in test [3], in [4], in test [5] and in test [6] was “inactive” in each case. Further, the Potency entry in test [7], in [9] and in test [10] was “inactive” in each case.
In the case of `C[C@]12CC[C@H]3[C@@H](CCC4=CC(=O)CC[C@@H]43)[C@@H]1CC[C@@H]2O`, the Potency entry in test [1], in test [2], in test [4], in [5], in [6] and in [7] was “inactive” each time. For the same molecule, the Potency result in test [8] is “inactive”.
On to `CC(C)=CC1C(C(=O)OCc2cccc(Oc3ccccc3)c2)C1(C)C` (stereo not given), for which the Potency result in [1], in [2], in test [3], in test [4], in [5] and in test [9] was “inactive” in each case. The Potency result in test [10] and in test [8] was “inactive” throughout. Further, the Potency in test [6] was 4.86 µM (active) and 6.68 µM (active).
Turning to `O=[N+]([O-])/N=C1\NCCN1Cc1ccc(Cl)nc1`, the Potency result in test [1], in [2], in test [3], in test [4], in test [5] and in [6] was “inactive” each time. Moreover, the Potency entry in [9], in test [10] and in [8] was “inactive” throughout.
As for `CCC(=O)Nc1ccc(Cl)c(Cl)c1`, the Potency result in [1], in test [2], in test [4], in [5], in [6] and in test [7] was “inactive” in each case.
Take `ClC(Cl)=C(Cl)C(Cl)=C(Cl)Cl`: the Potency entry in test [1], in [2], in test [3], in [4] and in [8] was “inactive” throughout.
As to `NN=C(N)N`, the Potency result in test [1], in test [2], in test [3], in test [4] and in test [7] was “inactive” in each case.
On to `CC1=C(C(=O)Nc2ccccc2)SCCO1`, for which the Potency entry in [1], in [3], in [4], in [9], in test [10] and in test [8] was “inactive” each time. Also, the Potency in test [2] was 36.2 µM (active) and 44.8 µM (active).
As to `COP(=S)(OC)Oc1ccc(S(=O)(=O)N(C)C)cc1`, the Potency entry in test [1], in test [2], in test [3], in test [4], in test [5] and in test [6] was “inactive” in each case. The Potency entry in [9], in test [10] and in test [8] was “inactive” throughout.
In the case of `CCOP(=S)(OCC)SCSC(C)(C)C`, the Potency entry in test [1], in test [2], in [4], in test [5], in [6] and in test [7] was “inactive” in each case. Moreover, the Potency result in test [8] was “inactive”.
In the case of `CCC[CH2][Sn]([Cl])([CH2]CCC)[CH2]CCC`, the Potency was 2.17 µM (active) and 1.22 µM (active) in [1]; 31.8 µM (active) and 39.9 µM (active) in test [2]; 1.54 µM (active) and 686 nM (active) in test [4]; 244 nM (active) and 386 nM (active) in [5]; 1.09 µM (active) and 864 nM (active) in [7]. Besides, the Potency entry in test [6] is “inactive”.
For the molecule `O=[N+]([O-])c1ccc(Cl)c([N+](=O)[O-])c1`, the Potency is 24.7 µM (active) and 38.6 µM (active) in [1]; 19.6 µM (active) and 24.3 µM (active) in [3]; 22 µM (active) and 17.2 µM (active) in test [4]; 19.6 µM (active) and 15.4 µM (active) in [5]. Further, the Potency entry in [2], in [6] and in test [10] was “inactive” in each case.
